Bioassay records: PubChem, Broad Institute
Only some compounds are listed: those with a hit (about 3.3% of all), similar ones and a draw of the others.
Casp6 inh – blocks human caspase-6 cleavage activity; P55212; purified caspase-6, Z-VEID-R110 cleavage fluorescence; inhibition, % at 12.5 µM; 0.53% of 350,000 active; AID 686996;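 active means mean inhibition across replicates at least about 35%, with every replicate also reaching that limit, limit read from the data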;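 further: 0% = median of neutral control wells and 100% = no fluorescence left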
Target sequence (P55212 24-179 limits assumed): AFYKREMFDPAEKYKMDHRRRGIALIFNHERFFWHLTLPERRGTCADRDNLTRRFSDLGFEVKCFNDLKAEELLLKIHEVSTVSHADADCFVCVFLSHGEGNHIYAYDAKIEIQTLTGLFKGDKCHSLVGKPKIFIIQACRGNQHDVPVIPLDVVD
Target sequence (P55212 194-293 limits assumed): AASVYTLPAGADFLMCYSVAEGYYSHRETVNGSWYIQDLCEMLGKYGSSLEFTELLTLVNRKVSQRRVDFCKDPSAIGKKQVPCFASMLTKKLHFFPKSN
FGF22 binding – shifts melting point of recombinant human FGF22; Q9HCT0; recombinant FGF22 thermal shift, SYPRO orange fluorescence; percent of sucrose octasulfate shift, DMSO zero; activity (Tm shift, normalised), % at 9.99 µM; 1.5% of 340,000 active;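 active means mean Tm shift, scaled 0 neutral to 100 positive control, at about 1.3% or above, every replicate too, limit read from the data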
Target sequence (Q9HCT0 whole entry, looked up): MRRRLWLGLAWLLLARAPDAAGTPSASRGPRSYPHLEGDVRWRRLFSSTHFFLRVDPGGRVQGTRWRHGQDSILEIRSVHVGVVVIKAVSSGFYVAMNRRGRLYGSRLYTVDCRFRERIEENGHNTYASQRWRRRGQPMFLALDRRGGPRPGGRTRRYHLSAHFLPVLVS
GSIS activator – primary screen for activators of insulin secretion dependent on glucose, INS-1E cells, GLuc reporter luminescence | INS-1E GLuc reporter insulin secretion, 2-3 h | activation, % at 16.6 µM | 0.61% of 370,000 active;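 active means lowest replicate activation of at least 40%, so every replicate reaches that level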;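 further: 0% = median of neutral control wells and 100% = median of IBMX positive control wells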
ERAP1 HTS inh – blocks human ERAP1 aminopeptidase activity. Q9NZ08. recombinant ERAP1, Leu-AMC fluorescence, 60 min. inhibition, % at 10.7 µM. 0.15% of 340,000 active. AID 652197;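 active means mean replicate inhibition of at least 30%, or all replicates individually reaching that 30% level; inactive means mean below 30% and not every replicate reaching it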;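 further: 0% = neutral control wells and 100% = L-leucinethiol positive control wells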
SIRT5 inh – inhibitors of human sirtuin-5 desuccinylase; Purified SirT5, succinyl-peptide AMC, trypsin-coupled fluorescence; Q9NXA8; inhibition, % at 15 µM; 1.1% of 330,000 active; in the data active means inhibition above about 15%
The depositor's hits bear a star; x = not tested or not shown.

SMILES | Casp6 inh | FGF22 binding | GSIS activator | ERAP1 HTS inh | SIRT5 inh
COc1ccc(CN(C)C[C@H]2Oc3ccc(NC(=O)CCCCCC(=O)Nc4ccccc4N)cc3CC(=O)N([C@@H](C)CO)C[C@H]2C)cc1 | -0.2 | -0.3 | 10.1 | -0.7 | x
FC(F)Oc1ccc(NC(=S)N2CCN(Cc3ccccc3)CC2)cc1 | -5.1 | 44.4* | -12.1 | -1.2 | -8.5
O=[N+]([O-])c1ccc(S(=O)Cc2ccccc2)c([N+](=O)[O-])c1 (stereo unspecified) | 2.7 | 0.0 | 117.2* | 0.5 | -2.7
C[C@@H]1CN([C@H](C)CO)C(=O)Cc2cc(NC(=O)Nc3ccc4c(c3)OCO4)ccc2O[C@H]1CN(C)CC1CCCCC1 | -2.5 | -0.7 | -3.4 | 2.5 | 17.5*
N/C(=N\OC(=O)COc1ccc(Cl)cc1)c1ccc(Cl)cc1 | -1.8 | -0.2 | 6.6 | 0.4 | -1.0
O=C(CNC(=O)OCc1ccccc1)Nc1ccc(F)cc1 | -3.5 | 0.0 | 5.0 | 32.3* | -1.5
FC(F)C(F)(F)Oc1cccc(Nc2nccn3c(-c4cccc5cccnc45)cnc23)c1 | -1.4 | 0.3 | -4.1 | 2.3 | -3.0
CCCN1[C@@H]2Cn3c(ccc(-c4ccc(F)cc4)c3=O)[C@H]1[C@@H](C(=O)NCCOC)[C@@H]2CO | 0.8 | -0.1 | -3.5 | 0.8 | -2.4
COc1ccc(S(=O)(=O)N[C@H]2C=C[C@@H](CC(=O)O)O[C@H]2CO)cc1 | 1.7 | 0.0 | 16.2 | -2.6 | -2.6
Cc1noc(C)c1S(=O)(=O)Nc1ccc2c(c1)CC(=O)N([C@H](C)CO)C[C@H](C)[C@@H](CN(C)S(=O)(=O)c1cccs1)O2 | -3.2 | 0.0 | -5.3 | 1.6 | 2.7
CNC(=O)C[C@H]1CC[C@H]2[C@H](COc3ccc(NC(=O)Nc4ccc(F)c(F)c4)cc3C(=O)N2C)O1 | 0.7 | x | -0.2 | 1.8 | 0.0
COc1ccc(C/C(C)=N/NC(=O)c2ccc(C)cc2C)cc1 | -1.3 | 44.0* | -5.3 | -0.3 | 0.1
O=C(NCc1ccco1)C1CC(c2ccc(F)cc2)=NO1 (stereo unspecified) | 3.4 | 0.4 | 14.1 | x | -2.8
CCOC(=O)c1sc(NC(C)=O)nc1-c1ccccc1 | x | x | 43.1* | x | x
CC(C)NC(=S)Nc1ccc2[nH]c(=O)[nH]c2c1 | 3.4 | 0.1 | 16.0 | x | -3.8
C[C@@H]1CN([C@H](C)CO)C(=O)c2cc(-c3cccnc3)cnc2O[C@@H]1CN(C)C | 1.0 | -0.5 | 11.9 | 3.0 | 4.5
CN(C)c1cc[n+](CC(=O)Nc2ccc(OC(F)F)cc2)cc1 | 1.5 | 0.0 | -6.4 | 106.8* | 4.0
Cc1cc(C(=O)N/N=C2\CC(=O)CC(C)(C)C2)c2ccccc2n1 | -2.6 | 43.0* | -0.8 | -2.6 | 1.7
Cc1ccc(S(=O)(=O)Nc2ccc3c(c2)C(=O)N([C@H](C)CO)C[C@@H](C)[C@H](CN(C)C(=O)Nc2ccc(C(F)(F)F)cc2)OCCCC[C@@H](C)O3)cc1 | 0.9 | -0.1 | -6.2 | 0.5 | 15.6*
O=C(CSc1nc2ccccc2c(=O)[nH]1)Nc1ccc([N+](=O)[O-])cc1 | 1.0 | -0.1 | -3.7 | 2.1 | 2.6
CCCn1nc(NC(=O)c2ccco2)c2cc3ccccc3nc21 | x | x | 44.9* | x | x
COc1ccc(S(=O)(=O)N(C)C[C@H]2Oc3ccc(NS(C)(=O)=O)cc3CC(=O)N([C@@H](C)CO)C[C@H]2C)cc1 | -4.3 | -0.1 | -10.9 | -1.4 | 0.9
COC(=O)CSc1nc(N)nc(C)c1Cl | 0.4 | 42.3 | 13.5 | 0.4 | -1.6
O=C(Cn1nc(-c2ccc(Cl)cc2)ccc1=O)NCC1CCCO1 (stereo unspecified) | -1.0 | 0.0 | 1.3 | 5.0 | 19.4*
Nc1c(C(=O)Nc2ccc3c(c2)OCCO3)nnn1Cc1ccc(Cl)cc1 | -4.0 | -0.5 | 45.0* | -0.6 | -1.3
SMILES | Casp6 inh | FGF22 binding | GSIS activator | ERAP1 HTS inh | SIRT5 inh
CCOc1ncccc1C(=O)OCC(=O)c1ccc(Br)s1 | 2.8 | 0.1 | 3.6 | -0.8 | 6.5
COc1ccc(S(=O)(=O)N(C)C[C@H]2Oc3c(NC(=O)C4CC4)cccc3C(=O)N([C@@H](C)CO)C[C@H]2C)cc1 | 2.6 | -0.3 | 5.7 | -2.0 | 2.2
COCCN(C(=O)c1cc2c(s1)CCCCC2)c1c(N)n(CC(C)C)c(=O)[nH]c1=O | 5.9 | -0.2 | 13.3 | -1.7 | -5.8
O=c1c2cc(Cl)ccc2nc(-c2ccccc2)n1O | -5.9 | 46.0* | -4.1 | 6.4 | 1.3
Cc1ccccc1-n1sc2cc(F)ccc2c1=O | 3.6 | -0.2 | 44.7* | 21.6 | -1.3
Cc1ccc(NC(=S)N2CCC(NC(=O)c3ccc(C)cc3)CC2)cc1 | 0.4 | -0.2 | -21.0 | 0.4 | -2.5
O=C1C(=O)c2cccnc2-c2ncccc21 | 61.0* | -0.4 | 29.3 | 10.5 | 4.7
